Source: ChEMBL document CHEMBL3433997, “St. Jude Leishmania screening dataset” (2016)

What follows are compounds tested against Glucose transporter (Leishmania mexicana) (UniProt O61059) (assay: ST_JUDE_LEISH: Cytotoxicity at 2uM final concentration against transgenic Leishmania Mexicana promastigotes LmGT2 that are glucose transport deficient and complemented with the L. Mexicana glucose transporter 2. Activity is measured by DNA content using SYBR green in vitro).
Assay type: functional

SMILES	inhibition [%]
O=C(/C=C/c1cc([N+](=O)[O-])ccc1Cl)N1CCC(CCN2CCC(c3c[nH]c4ccccc34)CC2)CC1	0.76
O=C(Nc1ccc(OC2CCN(Cc3ccsc3)C2)c(Cl)c1)c1ccc2ncccc2c1 (stereo not given)	-0.92
C=CCc1ccccc1OCC(O)CN(C1CCCCC1)C1CCCCC1 (stereo not given)	5.77
CC(=O)c1ccc2nc[nH]c(=O)c2c1	91.6
CC(C)S(=O)(=O)N1CCN(Cc2ccc3c(c2)nc(NC(=O)c2ccsc2)n3C[C@H](O)c2ccccc2)CC1	-0.17
Cc1ccc(/C=C/C(=O)N2CCC(CCN3CCC(c4c[nH]c5ccccc45)CC3)CC2)cc1C	6.17
Cc1nc(N)nc(N)c1OCCCCCCOc1ccccc1	-0.89
CCNc1cc(C(=O)N[C@@H](Cc2ccccc2)[C@H](O)CNCc2cccc(-n3ccnc3)c2)cc(N2CCCC2=O)c1	1.12
N[C@@H](CCNC1CCN(c2cccc(C(F)(F)F)c2)CC1)Cc1ccc(F)c(F)c1	101
CN(C)c1ccc(CN2CCC(NC(=O)c3ccc(-c4ccccc4Cl)s3)CC2)cc1	1.76
Cc1cc(-c2ccc3c(c2)CCN(CCCOc2ccc4c(c2)CCN4C(=O)/C=C/c2ccccc2Cl)CC3)no1	4.78
NC1CCCN(Cc2cccc(-c3ccc(-c4nc5ccccc5[nH]4)s3)c2)C1 (stereo not given)	1.78
COc1cc(CCOc2c(C)nc(N)nc2N)cc(OC)c1OC	-0.41
S=C(NCCCCCN1CCC(c2c[nH]c3ccccc23)CC1)Nc1cc(Cl)cc(Cl)c1	0.49
Cc1c(C)n(C2CCCC2)c2ncnc(OC3CCN(CC(=O)NCC4CC4)CC3)c12	2.01
Cn1cncc1C(=O)Nc1cccc(-c2ccc(-c3nc4ccccc4[nH]3)cc2)c1	-0.9
CCN(CC)Cc1cc(Nc2c3ccc(Cl)cc3nc3cccc(OC)c23)ccc1O	5
Cc1cccc(NC(=O)NCc2ccccc2)n1	2.38
Cc1ccccc1C1CCN(C2CCC(NC(=O)/C=C/c3ccccc3C(F)(F)F)CC2)CC1 (stereo not given)	4.39
O=C(NCCN1CCCCC1)c1ccc(Nc2nccc(Nc3ccc(Oc4ccccc4)cc3)n2)cc1	16.6

SMILES	inhibition [%]
CCOC(=O)Cn1ccc2c(NCc3ccccc3)nc(C)nc21	2.53
Cc1cc(-c2ccc(O)c(CNC3CCCCC3)c2)cnc1N	0.95
CCCCCCCN1CC[C@@H](CCCc2ccnc3ccc(OCCCCN/C(N)=N/O)cc23)[C@@H](CC)C1	2.04
CC(=O)Oc1c(C2CCN(CCCCNC(=O)c3ccc(NC(=O)c4ccc(Cl)cc4)cc3)CC2)ccc2ccccc12	4.42
O=C(Nc1cccc(C(F)(F)F)c1)c1cccc2nc(C(F)(F)F)[nH]c12	15
CC(C)Cc1nc2nc(N)nc(N)c2cc1C(C)C	1.5
O=C(c1ccc(Cl)cc1)C1CCN(CCCOc2ccc3c(c2)CCNCC3)CC1	0.17
COc1ccc(O)cc1/C=N/Nc1ccnc2cc(Cl)ccc12	9.21
CC(C)CNCc1ccc(-c2cccc(CN(CCN(C)C)C(=O)NCCc3ccccc3)c2)cc1	0.23
Oc1cccc(CCNCCCCCCNCCc2ccc(Cl)cc2)c1	2.3
Cc1ccccc1CNc1nccc(NCCC(=O)Nc2ccccc2)n1	0.01
O=C(Nc1ccc(Oc2cccnc2)cc1)C1CCN(Cc2cc(Cl)ccc2O)CC1	1.47
CN(C)CCOc1cc(NC(=O)Nc2ccc(-c3ccncc3)c(C(F)(F)F)c2)ccc1Cl	9.08
Fc1cccc(Nc2nc(NCCc3ccc(Cl)cc3)nc(Nc3cccc(F)c3)n2)c1	-4.86
Cc1cc2nc(-c3ccc(C(=O)NCCCc4ccccc4)cc3)[nH]c2cc1C	10.1
Cc1ccc2nc(N/C(N)=N/C(=O)NC3CCCCC3)nc(C)c2c1	2.16
Cc1cccc2nc(-c3ccc(-c4cccc(NC(=O)C(C)CN(C)C)c4)s3)[nH]c12 (stereo not given)	0.27
COc1c(C(=O)NC2CCN(Cc3ccccc3)C2)cnc2ccccc12 (stereo not given)	8.95
Cc1cc(F)ccc1N(c1nc(-c2cc(Cl)ccc2Cl)cs1)C1CCNC1 (stereo not given)	4.16
CNC(=O)COc1cc(C)c(C2CCN(CCCCNC(=O)c3ccc(-c4ccc(C(F)(F)F)cc4)cc3)CC2)cc1C	1.85
